Z-score and composite z-score data for nine compounds are collected here from PubChem BioAssay.

Experiment [1] in a line: compound effects on lung adenocarcinoma cell viability – A549, calcein-AM fluorescence, 48 h, basal, profiling panel (AID 1162). Note: test concentration not given here. As to conditions: higher = more signal.
Experiment [2] is described as follows: compound effects on differentiated 3T3-L1 adipocyte viability – cell-based, 3T3-L1 adipocytes, calcein-AM fluorescence, 48 h, basal, profiling panel (AID 1163). Note: test concentration not given here. The conditions noted are these: 3T3-L1 adipocytes viability, higher = more signal.
Experiment [3] is described as follows: compound effects on hepatocellular carcinoma cell viability – HepG2, calcein-AM fluorescence, 48 h, basal, profiling panel (AID 1164). Note: test concentration not given here. As to conditions: higher = more signal.
Experiment [4] in a line: compound effects on multiple myeloma cell viability – MM1S, calcein-AM fluorescence, 48 h, basal, profiling panel (AID 1165). Note: test concentration not given here. The conditions noted are these: higher = more signal.
Experiment [5] in a line: calcein-AM signal in unstimulated myeloma cells – cell-based, calcein-AM fluorescence, 48 h, PK04 Diversity Set, profiling panel (AID 1166).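 Note: cells grown under basal conditions without added stimulus; test concentration not given here.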 The conditions noted are these: RPMI8226 myeloma viability, higher = more signal.
A short description of experiment [6]: JC-1 mitochondrial signal, unstimulated HepG2 cells – cell-based, JC-1 fluorescence, 24 h, 100 nL compound, profiling panel (AID 1167). Note: test concentration not given here. The conditions noted are these: HepG2 mitochondrial potential, higher = more signal.
A short description of experiment [7]: JC-1 mitochondrial signal, unstimulated adipocytes – cell-based, JC-1 fluorescence, 3T3-L1 adipocytes, 24 h, 100 nL compound, profiling panel (AID 1168). Note: test concentration not given here. As to conditions: JC-1 mitochondrial fluorescence, higher = more signal, called active from +8 up or from −8 down.
Experiment [8] is described as follows: JC-1 mitochondrial signal, unstimulated myeloma cells – cell-based, JC-1 fluorescence, RPMI8226, 24 h, 100 nL compound, profiling panel (AID 1169). Note: test concentration not given here. The conditions noted are these: JC-1 mitochondrial potential fluorescence, higher = more signal.
Experiment [9] in a line: JC-1 mitochondrial signal, unstimulated MM1S myeloma – cell-based, JC-1 fluorescence, 24 h, 100 nL compound, profiling panel (AID 1170). Note: test concentration not given here. As to conditions: MM1S mitochondrial potential, higher = more signal.
The nature of experiment [10]: resazurin metabolic signal in A549 cells – cell-based, resazurin fluorescence, 24 h, PK04 Diversity Set, profiling panel (AID 1171). Note: test concentration not given here. The conditions noted are these: A549 viability, higher = more signal, called active from +8 up or from −8 down. (In general: The colour change of resazurin is a common sign of viable cells or microbes.)
The nature of experiment [11]: resazurin metabolic signal in HepG2 cells – cell-based, resazurin fluorescence, 24 h, PK04 Diversity Set, profiling panel (AID 1172). Note: test concentration not given here. As to conditions: HepG2 viability, higher = more signal.
Experiment [12] is described as follows: budding yeast growth changes without added modifier – OD600, strain BY4716, 24 h, basal condition, primary screen (AID 1173). The conditions noted are these: S. cerevisiae BY4716 growth, OD600, 24 h; higher = more signal, called active from +8 up or from −8 down.
Experiment [13] is described as follows: viability profiling in MM1S myeloma cells – cell-based, resazurin fluorescence, basal, 24 h, PK04 Diversity Set, profiling panel (AID 1174). Note: test concentration not given here. As to conditions: higher = more signal, called active from +8 up or from −8 down.
Experiment [14] has as its target Dihydroorotate dehydrogenase (quinone), mitochondrial (Plasmodium falciparum (isolate 3D7)) (UniProt Q08210). As to the kind of experiment: inhibition of P. falciparum DHODH – biochemical, C-terminal His tag, absorbance 600 nm, primary screen (AID 1175).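 Note: recombinant parasite enzyme with a five histidine tag at its C terminus; test concentration not given here.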 The conditions noted are these: PfDHODH enzyme, DCIP absorbance 600 nm; higher = more signal, called active from +8 up or from −8 down.

Experiment [15] can be described thus: growth modulation of vineyard yeast isolate – strain RM11-1a, OD600, basal, 24 h, primary screen (AID 1177).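 Note: cultures grown under basal conditions with no added stressor; test concentration not given here.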 The conditions noted are these: S. cerevisiae RM11-1a growth, OD600, 24 h; higher = more signal, called active from +8 up or from −8 down.
Experiment [16] is described as follows: growth of efflux-deficient E. coli DRC39 – strain DRC39, OD650, 24 h, E. coli filamentation inducers, primary screen (AID 1178).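 Note: growth measured as culture turbidity by optical density at 650 nm; test concentration not given here.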 As to conditions: E. coli DRC39 acrAB, higher = more signal, called active from +8 up or from −8 down.
Experiment [17] can be described thus: growth of efflux-deficient E. coli DRC39 – strain DRC39, OD650, 48 h, E. coli filamentation inducers, primary screen (AID 1179).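 Note: screen aims at cell division blockers that make cells filament.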 The conditions noted are these: E. coli DRC39 delta-acrAB growth, higher = more signal, called active from +8 up or from −8 down.
A short description of experiment [18]: viability profiling in RPMI8226 myeloma cells – cell-based, resazurin fluorescence, basal, 24 h, PK04 Diversity Set, profiling panel (AID 1180).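 Note: RPMI8826 multiple myeloma cell line at 5000 cells per well; test concentration not given here.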 The conditions noted are these: higher = more signal.
For experiment [19], the target named is E3 ubiquitin-protein ligase XIAP (Homo sapiens) (UniProt P98170). As to the kind of experiment: small molecules binding XIAP protein – biophysical, small-molecule microarray, fluorescence 635 nm, primary screen (AID 1181).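 Note: score merges 667 nm emission and signal to noise over triplicate slides.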 The conditions noted are these: higher = more signal.
Sequence of E3 ubiquitin-protein ligase XIAP (Homo sapiens) (P98170 whole entry, looked up): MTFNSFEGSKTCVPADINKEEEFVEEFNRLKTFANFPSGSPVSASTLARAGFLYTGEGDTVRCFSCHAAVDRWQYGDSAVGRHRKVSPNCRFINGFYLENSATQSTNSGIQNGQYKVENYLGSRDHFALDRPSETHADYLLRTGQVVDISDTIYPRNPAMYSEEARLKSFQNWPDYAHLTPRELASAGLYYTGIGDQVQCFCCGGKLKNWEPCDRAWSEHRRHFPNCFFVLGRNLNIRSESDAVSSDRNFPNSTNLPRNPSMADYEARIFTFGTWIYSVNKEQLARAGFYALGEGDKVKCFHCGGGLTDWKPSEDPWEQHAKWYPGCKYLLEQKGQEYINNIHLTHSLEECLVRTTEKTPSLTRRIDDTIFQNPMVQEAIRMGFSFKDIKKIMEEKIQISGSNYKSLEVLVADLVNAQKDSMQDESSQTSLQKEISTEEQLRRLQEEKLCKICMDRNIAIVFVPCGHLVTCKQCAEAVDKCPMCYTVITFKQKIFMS

Calls of active or inactive are those of the source.

Sequence of Dihydroorotate dehydrogenase (quinone), mitochondrial (Plasmodium falciparum (isolate 3D7)) (Q08210 whole entry, looked up): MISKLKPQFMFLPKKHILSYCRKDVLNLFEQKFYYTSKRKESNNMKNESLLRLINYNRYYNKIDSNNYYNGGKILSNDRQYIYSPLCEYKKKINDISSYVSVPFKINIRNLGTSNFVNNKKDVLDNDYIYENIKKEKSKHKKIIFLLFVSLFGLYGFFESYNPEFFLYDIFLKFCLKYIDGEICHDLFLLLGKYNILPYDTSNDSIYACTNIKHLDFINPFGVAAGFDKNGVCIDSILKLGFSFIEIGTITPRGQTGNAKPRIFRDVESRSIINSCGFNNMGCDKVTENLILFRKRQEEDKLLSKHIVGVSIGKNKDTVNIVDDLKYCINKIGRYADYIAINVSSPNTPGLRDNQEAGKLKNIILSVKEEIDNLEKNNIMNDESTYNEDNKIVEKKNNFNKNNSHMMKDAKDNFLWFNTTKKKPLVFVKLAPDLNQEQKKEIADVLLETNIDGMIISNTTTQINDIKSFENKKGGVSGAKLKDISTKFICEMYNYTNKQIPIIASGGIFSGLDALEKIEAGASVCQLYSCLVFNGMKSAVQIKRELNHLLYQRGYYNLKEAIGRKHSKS

As to `Cc1ccc(S(=O)(=O)c2cc3oc2CC[C@@H](CO)NC(=O)N(C)Cc2cn(nn2)C[C@H](Cc2ccccc2)NC3=O)cc1`, the z-score in experiment [1] was 1.66; in experiment [2], -0.129; in [3] it was 0.372; in experiment [4] it was -0.971; in experiment [5], 1.28; in [6], 1.35. The z-score is 0.856 (inactive) in experiment [7]; 0.501 in experiment [8]; 0.536 in [9]; 1.39 (inactive) in experiment [10]; 1.02 in experiment [11]; -2.64 (inactive) in experiment [12]. Besides, the z-score is 1.42 (inactive) in experiment [13]; 0.288 (inactive) in experiment [15]; 1.74 (inactive) in experiment [16]; 1.3 (inactive) in experiment [17]; 1.03 in experiment [18]. In addition, the composite z-score is 0.164 (inactive) in experiment [14] and 0.0975 in experiment [19].
For the compound `CO[C@H]1COC(=O)[C@H](CCSC)NC(=O)CC=C[C@@H](C)COC(=O)[C@@H](OCc2ccccc2)C=C[C@@H]1C`, the z-score in experiment [1] was 0.349; in experiment [2] it was 0.507; in experiment [3], 0.0042; in [4], 0.199; in [5] it was -0.358; in experiment [6] it was 0.842. Further, the z-score in experiment [7] was 1.23 (inactive); in experiment [8], 0.365; in experiment [9], 1.34; in experiment [10], 0.613 (inactive); in experiment [11], 0.732; in experiment [12], 0.0539 (inactive). In addition, the z-score in experiment [13] is 1.06 (inactive); in experiment [15], 0.449 (inactive); in experiment [16] it was 0.607 (inactive); in experiment [17] it was 0.26 (inactive); in experiment [18] it was 0.658. Further, the composite z-score in experiment [14] was 0.292 (inactive); in experiment [19], -0.12.
For `C=CCc1cccc([C@@H]2[C@@H](C)CC[C@H]3C(=O)N4[C@H](c5cccc(CC=C)c5)[C@@H](C)CC[C@H]4C(=O)N23)c1`, the z-score in experiment [1] is -0.814; in experiment [2], 1.29; in experiment [3], -0.746; in experiment [4], -3.58; in [5], -3.9; in experiment [6], 2.17. Besides, the z-score in experiment [7] is 0.639 (inactive); in [8] it was -0.811; in [9] it was -1.28; in experiment [10], 3.27 (inactive); in [11], 2.52; in [12], -1.2 (inactive). For the same compound, the z-score in experiment [13] is 0.778 (inactive); in experiment [15], 1.1 (inactive); in experiment [16] it was 0.55 (inactive); in experiment [17], -0.184 (inactive); in experiment [18], -1.11. The figures for the composite z-score in experiment [14] and in experiment [19] were -1.76 (inactive) and -0.187, respectively.
Consider `C[C@@H]1C=CCC(=O)OC[C@H]2O[C@@H](C=C[C@@H]2O)[C@H](C)C=CCC(=O)OC[C@H]2O[C@H]1C=C[C@@H]2O`, for which the z-score in experiment [1] was -0.883; in experiment [2] it was 1.15; in experiment [3] it was 0.158; in experiment [4], 0.631; in experiment [5], -1.99; in experiment [6], 0.885. Also, the z-score was 0.902 (inactive) in [7]; -0.744 in experiment [8]; 0.92 in experiment [9]; -0.573 (inactive) in experiment [10]; -0.269 in [11]; -2.13 (inactive) in experiment [12]. Besides, the z-score in experiment [13] is 0.689 (inactive); in experiment [15], -2.89 (inactive); in experiment [16] it was 0.552 (inactive); in experiment [17], -1.41 (inactive); in experiment [18], 0.807. Also, the composite z-score is -3.68 (inactive) in experiment [14] and -0.039 in [19].
Turning to `O=C(NCc1ccccc1)[C@@]1(CCS(=O)(=O)c2ccccc2)COC(c2ccc(OCCCO)cc2)=N1`, the z-score in experiment [1] is 1.29; in experiment [2], 0.897; in experiment [3], -0.0721; in experiment [4], -2.26; in experiment [5] it was -0.256; in [6], 1.61. Besides, the z-score in [7] is 1.11 (inactive); in [8], -0.263; in experiment [9], -0.944; in [10] it was -0.335 (inactive); in [11], 0.929; in [12] it was 0.0648 (inactive). The z-score is -0.12 (inactive) in experiment [13]; 1.52 (inactive) in experiment [15]; 2.95 (inactive) in [16]; 1.9 (inactive) in experiment [17]; -0.0092 in experiment [18]. For the same compound, the results for the composite z-score in experiment [14] and in experiment [19] were -0.297 (inactive) and 0.272, respectively.
`COc1cc([C@@H]2N[C@H](C(=O)O)Cc3c2[nH]c2ccccc32)cc(OC)c1OC`: the z-score in [1] is 0.937; in experiment [2], 1.05; in [3], -0.793; in experiment [4] it was -0.0434; in [5] it was 0.407; in [6], -0.737. The z-score in experiment [7] is -0.135 (inactive); in experiment [8], -0.663; in [9], 0.639; in [10], 0.455 (inactive); in [11], 0.384; in [12], -0.61 (inactive). The z-score is 1.39 (inactive) in experiment [13]; -0.8 (inactive) in [15]; -0.105 (inactive) in experiment [16]; 0.197 (inactive) in [17]; 1.03 in experiment [18]. Besides, the composite z-score was -1.7 (inactive) in [14] and -0.227 in [19].
As to `CN(C)CCCC[C@@H]1NC(=O)[C@@H]2C[C@H](C(=O)O)[C@H](c3ccc(O)cc3)N2C1=O`, the z-score in [1] is -0.533; in [2] it was 1.36; in [3], -1.03; in experiment [4], -3.01; in experiment [5], -0.102; in experiment [6], 1.26. For the same compound, the z-score is 0.292 (inactive) in [7]; -0.0425 in experiment [8]; -0.971 in experiment [9]; -0.385 (inactive) in experiment [10]; -1.15 in [11]; -0.976 (inactive) in experiment [12]. Moreover, the z-score in experiment [13] was 1.2 (inactive); in experiment [15] it was -0.422 (inactive); in experiment [16] it was 0.994 (inactive); in experiment [17] it was -0.0998 (inactive); in experiment [18] it was 0.493. Also, the composite z-score was -0.621 (inactive) in experiment [14] and 0.101 in experiment [19].
Turning to `COCCCNC(=O)[C@@]1(Sc2ccc(C)cc2)CC(=O)N(Cc2cc(C(F)(F)F)cc(C(F)(F)F)c2)[C@@H]1c1ccc(CO)cc1I`, the z-score in experiment [1] was 0.697; in [2], 1.34; in [3], -0.632; in [4], -2.24; in [5], -2.34; in [6] it was 0.0901. The z-score in experiment [7] was 0.135 (inactive); in [8], -0.00613; in experiment [9], -0.315; in [10], 0.555 (inactive); in experiment [11], -0.125; in experiment [12] it was -3.95 (inactive). The z-score in [13] was -2.01 (inactive); in [15], -2.16 (inactive); in experiment [16] it was 0.818 (inactive); in [17] it was 0.328 (inactive); in experiment [18] it was -1.2. The composite z-score in [14] was -0.625 (inactive); in experiment [19] it was 0.0425.
As to `CC(C)[Si]1(C(C)C)OCc2cc(C3CC3)nc(-c3ccccc3)c21`, the z-score in [1] is 0.0145; in [2], 1.06; in [3], -0.899; in [4], -0.319; in experiment [5], -1.54; in [6], -0.012. The z-score in experiment [7] was 1.6 (inactive); in experiment [8], -0.373; in experiment [9], 0.542; in experiment [10] it was 1 (inactive); in experiment [11] it was 0.883; in experiment [12], -1.53 (inactive). The z-score in experiment [13] was 0.972 (inactive); in experiment [15], -1.75 (inactive); in experiment [16], 1.39 (inactive); in experiment [17] it was 0.656 (inactive); in experiment [18], 0.536. Further, the figures for the composite z-score in [14] and in experiment [19] were 0.135 (inactive) and 0.0399, respectively.
